From PubChem BioAssay (Tox21) come the findings set out here.

The nature of experiment [1]: qHTS assay to identify small molecule agonists of the sonic hedgehog signaling (Shh) pathway (AID 1259368; calls by dose curve;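 also: NIH/3T3-derived 3T3Gli1-Luc cells carrying a stable Gli1-driven firefly luciferase reporter; series mostly up to about 92 µM; nearly all actives have a fitted effect of over 15% in size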). In short, it runs like this:
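Steps: seed 3T3 Gli1-Luc cells, incubate 4 hr at 37 C, pin-transfer compounds in DMSO alongside a positive control, incubate 24 hr, add luciferase detection reagent, wait 30 min at room temperature, read luminescence.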

A short description of experiment [2]: qHTS assay to identify small molecule antagonists of the sonic hedgehog signaling (Shh) pathway (AID 1259369; calls by dose curve; also: nearly all actives have a fitted effect of over 45% in size; also: potency is read from the fitted curve at half-maximal effect). In short, it runs like this:
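Inhibition of Shh signalling is measured as reduced Gli1-response-element firefly luciferase output in an NIH/3T3-derived stable reporter clone stimulated with conditioned medium for 24hr.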

In experiment [3] the target is Estrogen receptor beta (Homo sapiens) (UniProt Q92731). The experiment is described as follows: qHTS assay to identify small molecule agonists of the estrogen receptor beta (ER-beta) signaling pathway (AID 1259377; active = well fitted activation curve with a large enough effect in the signal ratio in the repeat runs, not every such curve was filed as active; the % refers to the signal ratio). In short, it runs like this:
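A UAS-controlled beta-lactamase reporter in ER-beta-UAS-bla HEK293T cells reports receptor activation. Compounds act for 16 hr at 37C in 2% charcoal-stripped serum, and a FRET substrate is read by fluorescence after 2 hours.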

Experiment [4] has the same target. The experiment is described as follows: qHTS assay to identify small molecule antagonists of the estrogen receptor beta (ER-beta) signaling pathway (AID 1259378; active = well fitted inhibition curve with a large enough effect in the signal ratio in the repeat runs, not every such curve was filed as active; the % refers to the signal ratio; also: potency is read from the fitted curve at half-maximal effect). The procedure, abridged:
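Antagonist mode: compounds added to beta-lactamase reporter HEK293T ER-beta-UAS cells stimulated with E2 (1nM final), 16 hr at 37C. LiveBLAzer B/G FRET substrate, 2 hours room temperature, fluorescence read-out.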
In general terms: Quantitative high-throughput screening tests each substance at several concentrations.

Experiment [5] can be described thus: qHTS assay to identify small molecule agonists of the androgen receptor (AR) signaling pathway in the presence of an antagonist - cell viability counter screen (AID 1259379).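 Also: MDA-kb2 human breast cancer cells carrying an MMTV luciferase reporter; series mostly up to about 92 µM; nearly all actives have a fitted effect of over 25% in size.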 The procedure, abridged:
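Fluorescence from CellTiter-Fluor, added after 15 hr and read 1 hr later, gave cell viability. Cells were MDA-kb2 exposed to compounds (15 concentrations) in the presence of 3.0uM nilutamide at 37C, 0% CO2.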

A short description of experiment [6]: qHTS assay to identify small molecule agonists of the estrogen receptor beta (ER-beta) signaling pathway - cell viability counter screen (AID 1259380). Also: nearly all actives have a fitted effect of over 30% in size. The procedure, abridged: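 Same-well viability counter screen. Cells: ER-beta-UAS-bla HEK293T, plated 6 hr before compound, in 2% charcoal-stripped FBS. Compound exposure 16 hr, 37C; viability by CellTiter-Glo luminescence after 30 min at room temperature.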

Experiment [7] in a line: qHTS assay to identify small molecule antagonists of the estrogen receptor beta (ER-beta) signaling pathway - cell viability counter screen (AID 1259382).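 Also: HEK293T cells carrying ER-beta-UAS-bla reporter stimulated with estradiol; series mostly up to about 92 µM; nearly all actives have a fitted effect of over 55% in size.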 In short, it runs like this: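 Following a 6 hr plating period, HEK293T cells carrying a UAS-driven beta-lactamase reporter under ER-beta control received compounds and 1nM E2 (final). After 16 hr at 37C and 2 hr substrate loading, CellTiter-Glo luminescence indicated viability.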

For experiment [8], the target named is Estrogen receptor (Homo sapiens) (UniProt P03372). Kind of experiment: qHTS assay to identify small molecule agonists of the estrogen receptor alpha (ER-alpha) signaling pathway in the presence of an antagonist (AID 1259383; calls by dose curve; also: top concentration of the series differs between compounds; nearly all actives have a fitted effect of over 15% in size). In short, it runs like this: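 Cells are hormone-deprived for 5 days (charcoal-stripped FBS, no phenol red), plated for 24hr, spiked with 10.0nM ICI-182,780, then dosed at 15 concentrations. After 22hr at 37C, ONE-Glo luminescence reports ERE-luciferase activity.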
Estrogen receptor (Homo sapiens), sequence (P03372 whole entry, looked up): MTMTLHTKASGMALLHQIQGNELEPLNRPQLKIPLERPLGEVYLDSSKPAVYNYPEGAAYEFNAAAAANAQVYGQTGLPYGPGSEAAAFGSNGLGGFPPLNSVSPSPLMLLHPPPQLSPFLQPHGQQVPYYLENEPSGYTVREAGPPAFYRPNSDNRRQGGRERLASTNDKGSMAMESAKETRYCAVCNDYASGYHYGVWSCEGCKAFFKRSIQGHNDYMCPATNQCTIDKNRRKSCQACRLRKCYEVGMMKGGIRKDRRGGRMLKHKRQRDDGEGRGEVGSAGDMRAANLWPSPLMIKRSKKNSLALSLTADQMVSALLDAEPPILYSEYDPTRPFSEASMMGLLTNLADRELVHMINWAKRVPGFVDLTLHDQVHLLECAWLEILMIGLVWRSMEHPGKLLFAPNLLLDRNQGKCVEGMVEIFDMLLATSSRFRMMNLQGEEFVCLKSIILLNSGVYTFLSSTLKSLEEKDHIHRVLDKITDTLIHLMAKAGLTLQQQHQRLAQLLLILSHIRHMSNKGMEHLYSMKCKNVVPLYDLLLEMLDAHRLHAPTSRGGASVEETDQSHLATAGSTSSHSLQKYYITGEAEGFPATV

Experiment [9] can be described thus: qHTS assay to identify small molecule agonists of the estrogen receptor alpha (ER-alpha) signaling pathway in the presence of an antagonist - cell viability counter screen (AID 1259386).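 Also: series mostly up to about 92 µM; cells exposed to compounds for 22 h at 37 °C before the viability read; nearly all actives have a fitted effect of over 30% in size.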 In short, it runs like this: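 Cells are starved of estrogens for 5 days in charcoal-stripped serum, seeded for 24hr and co-treated with ICI-182,780 (10.0nM final) and test compounds. After 22hr at 37C, viability is read as CellTiter-Fluor fluorescence.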

Experiment [10] concerns the target Progesterone receptor (Homo sapiens) (UniProt P06401). Kind of experiment: qHTS assay to identify small molecule antagonists of the progesterone receptor (PR) signaling pathway (AID 1346795; active = well fitted inhibition curve with a large enough effect in the signal ratio in the repeat runs, not every such curve was filed as active; the % refers to the signal ratio). The procedure, abridged:
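HEK293T PR-UAS-bla reporter cells in charcoal-stripped serum (2%) received compound after a 6 hr settling period, followed by R5020 agonist at 1 nM final; 16 hr incubation preceded the FRET substrate step and fluorescence measurement.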

Experiment [11] in a line: qHTS assay to identify small molecule antagonists of the progesterone receptor (PR) signaling pathway - cell viability counter screen (AID 1346798). Also: series mostly up to about 92 µM; nearly all actives have a fitted effect of over 50% in size. The procedure, abridged: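 Same-well multiplex: after 16 hr at 37C with compound and R5020 stimulation, HEK293T cells carrying a UAS-bla reporter received LiveBLAzer substrate (2 hr RT), then CellTiter-Glo (30 min RT) for luminescent viability.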

Experiment [12] is described as follows: qHTS assay to identify small molecule agonists of the progesterone receptor (PR) signaling pathway - cell viability counter screen (AID 1346799; calls by dose curve; also: nearly all actives have a fitted effect of over 45% in size). In short, it runs like this:
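Counter screen for cytotoxicity: compound-treated PR-UAS-bla HEK293T cells (16 hr, 37C, 5% CO2) were assayed with CellTiter-Glo, luminescence measured after 30 min at room temperature.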

A short description of experiment [13]: qHTS assay to identify small molecule antagonists of the TGF-beta/Smad signaling pathway - cell viability counter screen (AID 1346824). Also: nearly all actives have a fitted effect of over 50% in size. In short, it runs like this: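 Cytotoxicity counter-screen run in the same wells as the beta-lactamase Smad reporter read: CellTiter-Glo luminescence after 30 min at room temperature. HEK 293T SBE-bla cells had 5 hr compound exposure at 37 C with TGF-beta1 (0.25 ng/mL stock).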

Experiment [14] in a line: qHTS assay to identify small molecule agonists of the TGF-beta/Smad signaling pathway - cell viability counter screen (AID 1346829). Also: top concentration of the series differs between compounds; nearly all actives have a fitted effect of over 45% in size. In short, it runs like this: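 Tox21 qHTS format: SBE-bla HEK 293T cells treated with DMSO-dissolved compounds for 5 hr; CellTiter-Glo luminescence after 30 min at room temperature.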
Experiment [15] is described as follows: qHTS assay to identify small molecule agonists of the TGF-beta/Smad signaling pathway (AID 1346859; active = well fitted activation curve with a large enough effect in the signal ratio in the repeat runs, not every such curve was filed as active; the % refers to the signal ratio; also: series mostly up to about 77 µM). The procedure, abridged:
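Smad-responsive beta-lactamase reporter cells (HEK 293T) received compounds from DMSO stocks after overnight attachment, were incubated 5 hr, then treated 2 hr with FRET substrate before dual-emission fluorescence measurement (405 nm excitation).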

Experiment [16] concerns the target Thyrotropin-releasing hormone receptor (Homo sapiens) (UniProt P34981). The experiment is described as follows: qHTS assay to identify small molecule antagonists of the thyrotropin-releasing hormone receptor (TRHR) signaling pathway (AID 1346877; active = well fitted inhibition curve with a large enough effect in the repeat runs, not every such curve was filed as active; also: series mostly up to about 51 µM). In short, it runs like this:
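Cells (TRHR-HEK293) are plated and kept 18 h at 37 °C/5% CO2. A calcium-sensitive dye is added for 2 h, compound follows for 5 min at room temperature, and TRH is then given at 1 nM final.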

Experiment [17] deals with Thyrotropin receptor (Homo sapiens) (UniProt P16473). The experiment is described as follows: qHTS assay to identify small molecule antagonists of the thyroid stimulating hormone receptor (TSHR) signaling pathway (AID 1259385; calls by dose curve; also: nearly all actives have a fitted effect of over 20% in size; also: potency is read from the fitted curve at half-maximal effect). The procedure, abridged: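 Antagonist mode: compound-treated TSHR-expressing HEK293 cells were stimulated with 1.5 ng/mL TSH (final) in presence of Ro20-1724 for 30 min at RT. HTRF cAMP detection after 1 h; each compound tested at 15 concentrations, triplicate.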
Thyrotropin receptor (Homo sapiens), sequence (P16473 whole entry, looked up): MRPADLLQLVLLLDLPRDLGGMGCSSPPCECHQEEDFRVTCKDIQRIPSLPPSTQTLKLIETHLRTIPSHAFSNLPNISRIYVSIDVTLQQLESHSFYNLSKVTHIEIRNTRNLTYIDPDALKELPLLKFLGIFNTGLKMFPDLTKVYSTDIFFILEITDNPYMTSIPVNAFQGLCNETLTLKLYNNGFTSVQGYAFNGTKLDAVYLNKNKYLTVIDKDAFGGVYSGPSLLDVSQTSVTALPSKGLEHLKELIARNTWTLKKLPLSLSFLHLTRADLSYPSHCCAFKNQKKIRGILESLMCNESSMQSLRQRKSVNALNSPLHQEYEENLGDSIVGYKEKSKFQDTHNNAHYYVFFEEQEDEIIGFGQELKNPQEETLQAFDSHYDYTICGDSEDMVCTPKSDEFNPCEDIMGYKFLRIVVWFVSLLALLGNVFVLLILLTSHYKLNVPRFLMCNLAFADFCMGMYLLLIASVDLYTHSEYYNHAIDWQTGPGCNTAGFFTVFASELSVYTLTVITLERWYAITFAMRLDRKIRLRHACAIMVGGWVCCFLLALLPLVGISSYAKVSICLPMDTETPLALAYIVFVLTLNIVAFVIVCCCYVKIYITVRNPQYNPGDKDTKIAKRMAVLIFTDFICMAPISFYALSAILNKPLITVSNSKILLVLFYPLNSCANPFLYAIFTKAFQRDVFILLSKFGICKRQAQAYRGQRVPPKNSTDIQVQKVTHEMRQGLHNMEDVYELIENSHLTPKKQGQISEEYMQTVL

Experiment [18] deals with Progesterone receptor (Homo sapiens) (UniProt P06401). Kind of experiment: qHTS assay to identify small molecule agonists of the progesterone receptor (PR) signaling pathway (AID 1346784; calls by dose curve; also: nearly all actives have a fitted effect of over 30% in size). In short, it runs like this: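 Agonist mode, quantitative HTS format in a HEK 293T line expressing a UAS-controlled beta-lactamase reporter; 16 hr compound exposure at 37C in 2% charcoal-stripped FBS, then LiveBLAzer B/G FRET fluorescence.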
Progesterone receptor (Homo sapiens), sequence (P06401 whole entry, looked up): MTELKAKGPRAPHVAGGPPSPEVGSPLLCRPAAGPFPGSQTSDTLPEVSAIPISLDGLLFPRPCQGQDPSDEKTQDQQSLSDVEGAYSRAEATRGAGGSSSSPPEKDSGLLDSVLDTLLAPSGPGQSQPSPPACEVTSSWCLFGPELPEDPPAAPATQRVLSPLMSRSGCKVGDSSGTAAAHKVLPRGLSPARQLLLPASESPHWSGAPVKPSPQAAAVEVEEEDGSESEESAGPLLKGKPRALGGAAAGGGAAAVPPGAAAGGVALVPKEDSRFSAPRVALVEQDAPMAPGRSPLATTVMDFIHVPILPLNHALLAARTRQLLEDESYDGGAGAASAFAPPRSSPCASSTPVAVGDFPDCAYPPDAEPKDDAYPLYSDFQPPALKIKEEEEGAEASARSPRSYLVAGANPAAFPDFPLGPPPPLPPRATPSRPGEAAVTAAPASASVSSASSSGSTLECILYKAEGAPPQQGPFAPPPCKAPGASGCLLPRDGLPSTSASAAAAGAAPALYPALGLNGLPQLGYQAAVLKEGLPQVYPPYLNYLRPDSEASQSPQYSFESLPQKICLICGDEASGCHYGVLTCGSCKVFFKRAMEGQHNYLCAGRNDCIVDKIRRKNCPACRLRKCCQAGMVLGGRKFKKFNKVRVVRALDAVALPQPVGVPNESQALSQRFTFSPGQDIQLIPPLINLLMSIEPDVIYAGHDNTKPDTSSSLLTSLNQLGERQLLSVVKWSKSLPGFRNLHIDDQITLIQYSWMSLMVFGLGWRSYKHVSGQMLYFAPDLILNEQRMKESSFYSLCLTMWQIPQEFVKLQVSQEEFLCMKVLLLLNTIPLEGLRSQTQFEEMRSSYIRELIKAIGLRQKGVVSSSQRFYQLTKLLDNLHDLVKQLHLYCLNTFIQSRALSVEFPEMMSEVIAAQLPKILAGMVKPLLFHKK

Experiment [19] is described as follows: qHTS assay to identify small molecule agonists or antagonists of the thyroid stimulating hormone receptor (TSHR) signaling pathway - wild type cell line counter screen (AID 1259384; calls by dose curve). In short, it runs like this:
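Counter screen in untransfected Hek293: compounds (15-point titration, triplicate) plus phosphodiesterase inhibitor Ro20-1724 added after 18 h plating; 30 min RT. Intracellular cAMP via competitive d2/cryptate immunoassay, 1 h incubation.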

Experiment [20] has as its target Androgen receptor (Homo sapiens) (UniProt P10275). Kind of experiment: qHTS assay to identify small molecule agonists of the androgen receptor (AR) signaling pathway in the presence of an antagonist (AID 1259381; calls by dose curve; also: nearly all actives have a fitted effect of over 15% in size). The procedure, abridged: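 Cells are MDA-kb2 (human breast carcinoma, MMTV-luc, AR/GR responsive). Nilutamide is present at 3.0uM final throughout; compounds are added at 15 concentrations and incubated 16hr at 37C before ONE-Glo luminescence detection.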

Unmarked numbers belong to inactive results. Records with an inconclusive call do not appear. The source made the active and inactive calls. Unless noted, calls follow the shape of the dose curve; as a rule, active = well fitted curve in the direction sought with a large enough effect in the repeat runs; inconclusive = weak or mixed curves; inactive = no such curve, though single readings can be large; an effect the other way counts as inactive or inconclusive.

Thyrotropin-releasing hormone receptor (Homo sapiens), sequence (P34981 whole entry, looked up): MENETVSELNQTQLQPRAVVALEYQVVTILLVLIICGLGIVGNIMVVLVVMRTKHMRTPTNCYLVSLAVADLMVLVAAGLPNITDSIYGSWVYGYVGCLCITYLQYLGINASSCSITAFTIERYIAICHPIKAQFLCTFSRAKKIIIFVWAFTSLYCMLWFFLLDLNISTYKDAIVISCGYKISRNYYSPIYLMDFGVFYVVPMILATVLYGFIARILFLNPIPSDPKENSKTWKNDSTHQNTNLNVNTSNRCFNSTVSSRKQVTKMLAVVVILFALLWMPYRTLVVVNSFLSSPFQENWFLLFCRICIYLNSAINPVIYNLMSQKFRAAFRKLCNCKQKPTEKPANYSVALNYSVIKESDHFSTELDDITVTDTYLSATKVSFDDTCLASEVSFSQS
Estrogen receptor beta (Homo sapiens), sequence (Q92731 whole entry, looked up): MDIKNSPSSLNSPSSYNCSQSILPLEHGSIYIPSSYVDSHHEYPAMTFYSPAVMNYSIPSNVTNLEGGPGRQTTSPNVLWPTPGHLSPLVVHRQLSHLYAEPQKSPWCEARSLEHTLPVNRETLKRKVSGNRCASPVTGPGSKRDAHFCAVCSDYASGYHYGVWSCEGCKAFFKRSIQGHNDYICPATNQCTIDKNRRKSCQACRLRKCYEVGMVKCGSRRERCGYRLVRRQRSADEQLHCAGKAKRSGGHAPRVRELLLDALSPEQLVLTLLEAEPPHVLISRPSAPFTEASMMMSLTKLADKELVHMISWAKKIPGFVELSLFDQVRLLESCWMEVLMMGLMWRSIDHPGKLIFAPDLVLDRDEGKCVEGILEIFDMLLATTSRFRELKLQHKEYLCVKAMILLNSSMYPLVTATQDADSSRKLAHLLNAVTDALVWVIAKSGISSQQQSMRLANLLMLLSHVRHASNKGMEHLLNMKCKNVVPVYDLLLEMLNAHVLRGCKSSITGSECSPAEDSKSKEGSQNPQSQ
Androgen receptor (Homo sapiens), sequence (P10275 whole entry, looked up): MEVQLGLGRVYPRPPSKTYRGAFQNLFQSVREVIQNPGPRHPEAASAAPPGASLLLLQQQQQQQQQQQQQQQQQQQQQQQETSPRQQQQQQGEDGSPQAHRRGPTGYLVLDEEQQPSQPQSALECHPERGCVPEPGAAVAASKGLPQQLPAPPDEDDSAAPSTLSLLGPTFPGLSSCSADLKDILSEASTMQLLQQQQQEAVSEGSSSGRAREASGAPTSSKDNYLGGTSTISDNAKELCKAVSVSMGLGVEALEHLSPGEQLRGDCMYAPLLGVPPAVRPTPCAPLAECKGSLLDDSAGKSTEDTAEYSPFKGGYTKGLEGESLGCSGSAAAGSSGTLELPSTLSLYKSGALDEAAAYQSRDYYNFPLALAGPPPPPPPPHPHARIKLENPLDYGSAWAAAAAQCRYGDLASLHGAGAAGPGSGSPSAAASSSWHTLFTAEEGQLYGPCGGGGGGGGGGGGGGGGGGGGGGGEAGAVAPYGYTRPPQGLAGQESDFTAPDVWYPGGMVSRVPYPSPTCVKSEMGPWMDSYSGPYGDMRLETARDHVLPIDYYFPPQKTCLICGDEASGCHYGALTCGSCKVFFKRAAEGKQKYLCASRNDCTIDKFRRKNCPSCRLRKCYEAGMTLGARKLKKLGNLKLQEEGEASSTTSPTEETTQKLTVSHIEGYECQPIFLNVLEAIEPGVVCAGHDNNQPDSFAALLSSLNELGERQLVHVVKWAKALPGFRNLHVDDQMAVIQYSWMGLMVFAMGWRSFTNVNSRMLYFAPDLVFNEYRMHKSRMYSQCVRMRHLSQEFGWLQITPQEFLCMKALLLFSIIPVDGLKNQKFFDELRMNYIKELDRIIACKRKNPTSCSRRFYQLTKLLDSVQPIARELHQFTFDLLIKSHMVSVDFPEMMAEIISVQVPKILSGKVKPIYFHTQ

As to `CC(=O)OC(C)(C)C`, the Potency result in [1], in experiment [2], in experiment [4], in experiment [5], in experiment [6] and in [7] was “inactive” throughout. Besides, the Potency entry in experiment [8], in [10], in [11] and in experiment [12] was “inactive” each time. For the same molecule, the call in [3], in [9], in experiment [13], in experiment [14], in experiment [15] and in experiment [16] was inactive.

Regarding `c1cc(CN2CCCCC2)cc(OCCCNc2nc3ccccc3s2)c1`, the Potency entry in [1], in experiment [7], in experiment [8], in experiment [18] and in experiment [11] was “inactive” throughout. Moreover, the values for the Potency in experiment [2], in experiment [4] and in experiment [17] were 4.73 µM (active), 23.7 µM (active) and 29.8 µM (active), respectively. The outcome in experiment [3], in experiment [14] and in [15] was inactive.

For `COC(=O)CCCC(=O)O`, the Potency entry in [1], in [2], in experiment [4], in experiment [5], in experiment [6] and in [7] was “inactive” throughout. In addition, the Potency entry in experiment [8], in experiment [17], in experiment [11] and in experiment [12] was “inactive” in each case. Besides, the call in [19], in experiment [13], in experiment [14] and in experiment [15] was inactive.

In the case of `C=CCn1c(=O)n([C@@H]2O[C@H](CO)[C@@H](O)[C@H]2O)c2nc(N)[nH]c(=O)c21`, the Potency result in experiment [1], in experiment [2], in [4], in experiment [5], in experiment [6] and in [20] was “inactive” in each case. The Potency result in [7], in experiment [8], in [17], in experiment [18], in experiment [10] and in experiment [11] was “inactive” throughout. The result in experiment [19], in [9], in experiment [13], in [14], in [15] and in experiment [16] was inactive.

For `CN(C)C(=O)Nc1ccccc1`, the Potency result in experiment [1], in experiment [2], in [4], in experiment [5], in [6] and in [7] was “inactive” each time. Also, the Potency entry in experiment [8], in experiment [17], in experiment [18], in experiment [10] and in [11] was “inactive” each time. Further, the outcome in experiment [9], in experiment [13], in experiment [15] and in experiment [16] was inactive.

Regarding `CCCCCOC(=O)Nc1nc(=O)n([C@@H]2O[C@H](C)[C@@H](O)[C@H]2O)cc1F`, the Potency entry in [1], in experiment [2], in experiment [4], in experiment [5], in experiment [6] and in experiment [7] was “inactive” in each case. Also, the Potency result in experiment [8], in experiment [17], in experiment [18], in experiment [10], in experiment [11] and in experiment [12] was “inactive” each time. Also, the molecule was classed as inactive in experiment [19], in experiment [9], in experiment [13], in experiment [14] and in [15].

In the case of `COc1cc(C(=O)N2CCOCC2)cc(OC)c1OC`, the Potency result in experiment [1], in [2], in experiment [4], in experiment [5], in [6] and in experiment [7] was “inactive” each time. Moreover, the Potency entry in experiment [11] and in [12] was “inactive” throughout. Besides, the outcome in [9], in experiment [13], in experiment [14] and in experiment [15] was inactive.

For the molecule `CCCCNc1ccccc1`, the Potency result in [1], in [2], in experiment [4], in experiment [5], in experiment [6] and in [20] was “inactive” throughout. The Potency entry in experiment [8], in experiment [17], in experiment [18], in [10] and in experiment [12] was “inactive” in each case. Further, the molecule was classed as inactive in experiment [19], in experiment [9], in experiment [13], in [14], in experiment [15] and in experiment [16].
